Where “and” joins values, the source holds several entries; their conditions need not be identical. Equal values may be shown once. Whole data set: some 5,400 compounds, median “IFI” near 2, cut for the highest 2% near 22. This is one part of a sample in which the highest values are shown more often than they occur.
Test: NOVARTIS: Inhibition Frequency Index (IFI) - the number of HTS assays where a compound showed > 50% inhibition/induction, expressed as a percentage of the number of assays in which the compound was tested.
Assay type: functional

| Compound | IFI |
| --- | --- |
| COc1cc(C(=O)NCCc2ccccn2)ccc1OC1CCN(CC(c2ccccc2)c2ccccc2)CC1 | 1.37% |
| CCN1/C(=C/c2ccc3ccccc3[n+]2CC)Sc2cc(NC(C)=O)ccc21 | 8.33% |
| Cc1ccc(C(=O)C(C)[n+]2ccc(N(C)C)cc2)cc1 (centres undefined) | 0% |
| CC(C)CN1C(=O)c2ccccc2C(C(=O)Nc2ccc(C(C)C)cc2)C1c1cccs1 (centres undefined) | 6.06% |
| Cc1ccccc1C[n+]1cc(-c2ccc(Cl)cc2)n2c1CCC2 | 7.14% |
| S=C(NN=Cc1ccccn1)NC1CC2C=CC1C2 (centres undefined) | 19.7% |
| C=CCSc1nc2sc3c(c2c(=O)n1-c1ccccc1)CCN(C)C3 | 7.55% |
| OC1(c2ccc(Br)cc2)CCN(C2CCN(Cc3ccccc3)CC2)CC1 | 1.57% |
| CN1C=CC(=Cc2sc3ccccc3[n+]2C)C=C1 | 0% |
| Cc1nc([P+](c2ccccc2)(c2ccccc2)c2ccccc2)c(N2CCCCC2)o1 | 9.09% |
| CCN1/C(=C/c2sc3ccc(Br)cc3[n+]2CC)C=Cc2ccccc21 | 15.4% |
| Nc1ccc(-c2cc(N)n(-c3ccc(Oc4ccccc4)c(S(=O)(=O)O)c3)n2)cc1 | 1.83% |
| CCN1/C(=C/c2sc3ccccc3[n+]2CC)C=Cc2cc(NC(C)=O)ccc21 | 7.69% |
| CC1(C)C2CCC(C2)C1(C)NC(=S)NN=Cc1ccccn1 (centres undefined) | 26% |
| CC1=C(CO)C(=O)O[C@@H]([C@@H](C)[C@H]2CC[C@H]3[C@@H]4C[C@H]5O[C@]56[C@@H](O)C=CC(=O)[C@]6(C)C4CC[C@]23C)C1 (some centres undefined) | 32.1% |
| CCc1ccc(C=NNC(=O)COc2ccc3c(c2)OCO3)cc1 | 0% |
| Cc1cc(S(=O)(=O)NC(Cc2ccc([N+](=O)[O-])cc2)C(=O)O)c(Cl)cc1Cl (centres undefined) | 1.03% |
| CC(=O)Nc1c(NCc2ccccc2)c2ccccc2sc1=O | 2.17% |
| CCN1/C(=C/c2sc3ccc(OC)cc3[n+]2CC)C=Cc2cc(C)ccc21 | 23.1% |
| CN(C)c1ccc(/C=C/c2cccc(/C=C/c3ccc(N(C)C)cc3)[n+]2C)cc1 | 25% |
| CCOC(=O)c1cc(S(=O)(=O)NCc2ccc(F)cc2)n[nH]1 | 0% |
| O=C(COc1ccccc1Cl)OCc1cc(=O)n2nc(C3CC3)sc2n1 | 0% |
| CSc1oc(-c2ccccc2)nc1C(N)=O | 0% |
| CC1CCCCN1CCCNc1ncc(C(=O)NCCc2ccccc2)c(NCC2CCCO2)n1 (centres undefined) | 3.81% |

| Compound | IFI |
| --- | --- |
| OCCCNc1cc(-c2ccnc(Nc3cccc(Cl)c3)n2)ccn1 | 30.8% |
| GNF-Pf-2945, CHEMBL581676 | 1.82% |
| CN(C)c1oc(-c2ccc(Cl)cc2Cl)nc1[P+](c1ccccc1)(c1ccccc1)c1ccccc1 | 20.4% |
| Cc1ccc2ncnc(Nc3cccc(C(F)(F)F)c3)c2c1 | 4.41% |
| CCOC(=O)c1sc2nc(N)c(C#N)c(-c3cccs3)c2c1N | 1.35% |
| Nc1ccc(-c2nc3cc(-c4ccc5[nH]c(-c6ccc(N)cc6)nc5c4)ccc3[nH]2)cc1 | 27.3% |
| CCCN(C(=O)Nc1c(C(C)C)cccc1C(C)C)C(CC)c1nc2ccccc2c(=O)n1-c1cccc(C)c1 (centres undefined) | 0.943% |
| Cn1c(=O)c(Cl)c2c3c(c(Cl)ccc31)C(=O)c1ccccc1-2 | 3.03% |
| CCOc1ccc(-c2nc(NC(=O)CS(=O)(=O)c3ccccc3)sc2C)cc1 | 0% |
| CCOc1ccc(C(=O)C(CCC(C[N+]2(C)CCCCCC2)C(=O)c2ccc(OCC)cc2)C[N+]2(C)CCCCCC2)cc1 (centres undefined) | 0% |
| CCCC1=[N+](CC(=O)c2ccc(C)cc2)CCn2c(C)ccc21 | 5.75% |
| CCN1/C(=C/c2sc3ccccc3[n+]2CC)Sc2ccccc21 | 21.9% |
| CN(C)c1ccc(-c2nc(-c3ccc(-c4[nH]c(-c5ccc(N(C)C)cc5)nc4-c4ccccc4)cc3)c(-c3ccccc3)[nH]2)cc1 | 12.5% |
| CC12C(=O)N(c3cccc(C(=O)O)c3)C(=O)C1C1c3ccccc3C2c2ccccc21 (centres undefined) | 0% |
| Brc1ccc(C=Nc2ccc(-c3nc4cc(-c5ccc6[nH]c(-c7ccc(N=Cc8ccc(Br)cc8)cc7)nc6c5)ccc4[nH]3)cc2)cc1 | 23.1% |
| O=C1C(Sc2nnc[nH]2)=CC(=NS(=O)(=O)c2cccs2)c2ccccc21 | 25% |
| GNF-Pf-1437, CHEMBL576411 | 14.3% |
| COc1ccc2c(c1)C(C)(CC#N)C(=O)N2C (centres undefined) | 1.51% |
| CN(/C=C/C1=[N+](C)c2ccc(Cl)cc2C1(C)C)c1ccccc1 | 0% |
| CCCOC(=O)C1=C(C)NC2=C(C(=O)CC(c3ccc(Cl)cc3)C2)C1c1ccc(Br)cc1 (centres undefined) | 3.57% |
| Clc1ccc(Nc2nc3nonc3nc2Nc2ccc(Cl)c(Cl)c2)cc1Cl | 7.14% |
| CC[n+]1c(/C=C2\Sc3cc(C)ccc3N2CCO)ccc2ccccc21 | 15.4% |
| GNF-Pf-448, CHEMBL580641 | 30% |
| CCN1/C(=C\c2sc3ccc(O)cc3[n+]2CC)C=Cc2ccccc21 | 23.1% |

| Compound | IFI |
| --- | --- |
| CCN1/C(=C/c2sc3ccc(I)cc3[n+]2CC)C=Cc2ccccc21 | 15.4% |
| COC(=O)C1=CNC=C(C(=O)OC)C1c1cc(OC)c(OC)c(OC)c1 | 2.38% |
| COc1ccc(CN2CCOc3ccc(C(C)(O)CN(C)C)cc3C2)cc1C (centres undefined) | 0% |
| CCN1/C(=C/c2sc3ccc(-c4ccccc4)cc3[n+]2CCO)C=Cc2ccccc21 | 7.14% |
| CC[n+]1ccccc1C=Cc1ccc(N(C)C)cc1 | 6.57% and 5.88% |
| CCN(CC)c1scc(-c2ccc(Br)cc2)[s+]1 | 7.69% |
| CCN1C(=Cc2ccc3ccccc3[n+]2CC)C=Cc2sc3ccccc3c21 | 31.4% |
| COc1ccc(C2=C(c3ccc(OC)cc3)C3(c4ccccc4)C(=O)C2(c2ccccc2)C2C(=O)N(c4ccc(F)cc4)C(=O)C23)cc1 (centres undefined) | 0% |
| Nc1nc(Nc2cccc(Cl)c2)n[nH]1 | 1.07% |
| CC(C(=O)NCCCN)N(Cc1ccccc1)S(C)(=O)=O (centres undefined) | 3.92% |
| CC[C@H](C)C[C@H]1CC[C@](O)([C@](C)(O)C(=O)N[C@@H]2C(=O)N3NCCC[C@@H]3C(=O)N(O)[C@@H](C)C(=O)NCC(=O)N3NCCC[C@H]3C(=O)N(O)[C@H](C)C(=O)O[C@H]2C(C)C)O[C@@H]1C | 34.4% |
| Cn1nc(C(=O)NCc2ccccc2)c2c1CCN(Cc1cccc(O)c1)C2 | 1.22% |
| COCCN1C(=O)c2ccccc2C(C(=O)Nc2cccc(C(F)(F)F)c2)C1c1cccs1 (centres undefined) | 9.09% |
| Cc1ccc(C)c(S(=O)(=O)N=C2C=C(SCC(=O)O)C(=O)c3ccccc32)c1 | 6.25% |
| CC(=O)NCCc1ccc(O)cc1 | 1.48% |
| CCN(CC)c1ccc(C=NNC(=O)c2ccc(Nc3nc(-c4ccccc4)cs3)cc2)c(O)c1 | 27.3% |
| Nc1c(C(=O)NCc2ccccc2)nnn1Cc1ccc(F)cc1Cl | 0% |
| CCN1/C(=C/C2=CC(=C/c3sc4ccccc4[n+]3CC)/CC(C)(C)C2)C=Cc2ccccc21 | 9.43% |
| Nc1nc(N)c2c(OCc3ccc(C(F)(F)F)cc3)cccc2n1 | 7.63% |
| CCCCc1c(C)nc2c(OC)cccc2c1O | 0% |
| CCCCNC1=CC(=O)C(=O)c2ccccc21 | 15.4% |
| CCC(=O)N1CCc2cc(Br)cc(S(=O)(=O)N3CC(C)CC(C)C3)c21 (centres undefined) | 0% |
| C=CCC(=O)NC1CCN(CC(O)CN(Cc2ccccc2)S(=O)(=O)c2ccccc2)C1 (centres undefined) | 2.91% |
| CC[C@@H](C(=O)[C@@H](C)C(O)[C@H](C)CCc1ccc(C)c(O)c1C(=O)O)C1O[C@](CC)(C2CC[C@](O)(CC)[C@H](C)O2)C[C@@H]1C (some centres undefined) | 9.84% |

| Compound | IFI |
| --- | --- |
| CCOC(=O)N1CCN(C(=O)C(=O)NNC(=O)COc2ccc(Cl)cc2Br)CC1 | 0% |
| Cn1c2c([n+](C)c1CCl)C(=O)c1ccccc1C2=O | 35.7% |
| COc1ccc(NC(=O)CCCCCn2c(SCc3cc(=O)oc4cc(O)ccc34)nc3ccsc3c2=O)cc1 | 0% |
| CC1CCN(S(=O)(=O)c2ccc(C(=O)Nc3sc4c(c3C(N)=O)CCN(C)C4)cc2)CC1 | 0% |
| O=C(Nc1c2ccccc2nc2ccccc12)c1cc(Cl)ccc1O | 3.03% |
| CN(C)c1ccc(C(=C2C=CC(=[N+](C)C)C=C2)c2ccc(N(C)C)cc2)cc1 | 25.7% |
| COc1ccc(-c2nc3cc(Cc4ccc5[nH]c(-c6ccc(OC)cc6)nc5c4)ccc3[nH]2)cc1 | 25.7% |
| COc1ccc(-c2c[n+](CC(=O)O[C@H]3C[C@H](C)CC[C@@H]3C(C)C)c3n2CCCCC3)cc1 | 21.9% |
| CC(=O)N(C1=C(N(C)C)C(=O)c2ccccc2C1=O)c1ccc(Cl)c(Cl)c1 | 7.69% |
| CCc1ccc(-n2c(C(CC)N(CCC(C)C)C(=O)Nc3ccc(Cl)c(Cl)c3)nc3ccccc3c2=O)cc1 (centres undefined) | 6.67% |
| CO[C@H]1C[C@H](C)Cc2cc(O)cc(c2)NC(=O)C(C)=CCC[C@H](OC)[C@@H](OC(N)=O)C(C)=CC(C)[C@H]1O (some centres undefined) | 9.62% |
| CCN1C=C(c2ccc(C)cc2)S/C1=C\c1sc2ccccc2[n+]1C | 14.7% |
| CCN1C(=Cc2sc3ccc(Cl)cc3[n+]2CC)C=Cc2cc(OC)ccc21 | 15.4% |
| CCN1C(=Cc2sc3ccc(OC)cc3[n+]2CC)C=Cc2ccccc21 | 25% |
| OC1=C2C(=Nc3ccccc3SC2c2ccccc2)c2ccccc21 (centres undefined) | 2.25% |
| COc1ccc(-c2n(C)c3ccccc3[n+]2CC(=O)OC2CC(C)CCC2C(C)C)cc1 (centres undefined) | 22.7% |
| CC(C)(C)c1ccc(CNC(=O)C(Cc2ccc(O)cc2)c2ccccc2)cc1 (centres undefined) | 0% |
| CC(=O)N(C)C1=C(N2CCCC2)C(=O)c2ccccc2C1=O | 0% |
| C=CC[n+]1c(C=C2C=CN(C)C=C2)sc2ccccc21 | 15.4% |
| CCCCCC[P+](N(CCC)CCC)(N(CCC)CCC)N(CCC)CCC | 29.1% |
| CCCc1c(C)nc2ccc(Br)cc2c1O | 3.03% |
| COc1cccc2c1C(=O)c1c(O)c3c(c(O)c1C2=O)C[C@](O)(C(C)=O)C[C@@H]3O[C@H]1C[C@@H](N)[C@H](O)[C@H](C)O1 | 19.7% |
